M1 PAM parental = nonselective activator or artifact in parental CHO-K1 calcium assay; activation, % at 3 µM; 360,000 compounds, 0.02% hits; ATP EC20, Fluo-8 calcium fluorescence; 0% at ATP EC20, 100% at ATP max; AID 602247;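 active = activation above the run cutoff, the mean activation of all test compounds plus 3 SD, cut at about 40% in these data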;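 also: peak over basal fluorescence ratio in a 140 s read after ATP addition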
CHO-K1 Ca antag = nonselective inhibitor or artifact in parental CHO-K1 cells; ATP-induced calcium, Fluo-8 fluorescence; inhibition, % at 3 µM; 360,000 compounds, 0.6% hits; AID 602250;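 active = inhibition above a per-plate cutoff, the plate's mean sample inhibition plus 3 SD, cut at about 24% in these data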
CHRM1 PAM = potentiates human M1 receptor response to acetylcholine | P11229 | CHO-K1 hM1, Fluo-8 calcium fluorescence, ACh EC20; 0% = ACh EC20, 100% = maximal ACh | activation, % at 3 µM | 360,000 compounds, 0.088% hits | AID 588819; in the data active = activation above about 19%, passing the limit was not always enough
Target sequence (P11229 whole entry, looked up): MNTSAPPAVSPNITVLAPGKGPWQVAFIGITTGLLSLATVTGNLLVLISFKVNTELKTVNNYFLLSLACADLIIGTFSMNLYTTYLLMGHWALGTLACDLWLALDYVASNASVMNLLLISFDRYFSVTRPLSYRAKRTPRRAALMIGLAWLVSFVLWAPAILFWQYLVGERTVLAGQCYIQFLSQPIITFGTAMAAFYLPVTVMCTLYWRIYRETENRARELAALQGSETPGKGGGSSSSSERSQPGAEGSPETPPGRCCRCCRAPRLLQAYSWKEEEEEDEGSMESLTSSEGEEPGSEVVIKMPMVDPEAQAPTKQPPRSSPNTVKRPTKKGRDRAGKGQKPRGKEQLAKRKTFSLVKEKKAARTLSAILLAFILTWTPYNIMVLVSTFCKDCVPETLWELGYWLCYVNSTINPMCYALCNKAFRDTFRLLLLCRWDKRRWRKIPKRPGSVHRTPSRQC
M1 ag = human M1 muscarinic receptor agonism; activation, % at 3 µM; P11229; AID 588814; 360,000 compounds, 0.33% hits; CHO-K1 hM1, Fluo-8 calcium fluorescence, agonist mode; 0% DMSO, 100% acetylcholine EC100;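 active = activation above the run's mean compound activation plus 3 SD, cut at about 16% in these data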;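 also: peak over basal fluorescence ratio within a 140 s kinetic read after compound addition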
CHRM1 antagonist = blocks human M1 muscarinic receptor. 360,000 compounds, 1.3% hits. P11229. inhibition, % at 3 µM. CHO-K1 hM1, Fluo-8 calcium fluorescence, ACh EC80 antagonist;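 active = percent inhibition above its own plate's cutoff, namely the mean of that plate's compound wells plus 3 SD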;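 also: peak over basal fluorescence ratio during 140 s after agonist addition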
M1 ag parental = M1 agonist counterscreen hit in parental CHO-K1 cells; Fluo-8 calcium fluorescence; scaled to maximal ATP response, vehicle zero; activation, % at 3 µM; 360,000 compounds, 0.48% hits; in the data active = activation above about 15%;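 also: untransfected CHO-K1 host cells lacking M1 receptor as counterscreen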
Numbers stand for hits; - = inactive; + = active, no number. Hits are enriched below; roughly 2.4% of the tested compounds scored in any of these assays.

SMILES	M1 PAM parental	CHO-K1 Ca antag	CHRM1 PAM	M1 ag	CHRM1 antagonist	M1 ag parental
CC(Sc1nnc(N)s1)C(=O)c1c(N)n(C)c(=O)n(C)c1=O (configuration not stated)	-	-	-	-	-	18
CCSc1nc2ccccc2c(=O)n1CCc1ccc(OC)c(OC)c1	-	-	-	-	25	-
O=C(c1cc2ccccc2o1)N1CCC(N2CCC(C(=O)N3CCCC3)CC2)CC1	-	24	-	-	-	-
CC(=O)c1ccc(NC(=O)Nc2cccc(Cl)c2)cc1	-	34	-	-	27	-
CCN(CC)C(=O)N1CCN(S(=O)(=O)c2ccccc2)CC1	-	-	28	-	-	-
O=C(c1ccc(Br)cc1)N(Cc1nc2ccccc2c(=O)[nH]1)C1CCCC1	-	-	-	-	-	-
O=C(Nc1ccncc1)c1ccc(Cl)c(S(=O)(=O)N2CCCCC2)c1	-	-	-	-	-	-
CCOc1cc(/C=C2/SC(=O)N(CC(=O)N3CCc4ccccc4C3)C2=O)ccc1OCC(=O)O	-	-	19	-	-	-
CC1(C(=O)Nc2ccc(Cl)c(Cl)c2)CCN1C(=O)CCC1CCCC1 (configuration not stated)	-	-	-	-	-	-
CCCN1C2CCCC1CC(NC(=O)c1ccccc1Br)C2 (configuration not stated)	-	-	-	-	47	-
C=CCn1c(SCC(=O)N2CCOCC2)nnc1C(C)NC(=O)c1ccccc1 (configuration not stated)	-	-	-	-	-	-
COc1ccc(-c2cc(C(=O)N(C)Cc3cccc(OC)c3OC)c3ccccc3n2)cc1OC	-	-	-	-	-	-
CCC1CCCCN1CCCNC(=O)CN1C(=O)COc2ccccc21 (configuration not stated)	-	-	-	-	-	-
CCOC(=O)CSc1ncnc2c(C(=O)OCC)c3n(c12)CCC3	-	-	-	-	-	-
COc1ccc(-n2nc(C(=O)NCC(=O)Nc3cccc(NC(C)=O)c3)c3ccccc3c2=O)cc1	-	-	-	-	-	-
Cc1cccnc1C(NC(=O)C1CCN(Cc2ccc(Oc3ccccc3)cc2)CC1)c1ccccc1 (configuration not stated)	-	-	-	-	27	-
COc1cc2c(cc1OC)C(=O)C(Br)CC2 (configuration not stated)	-	-	-	-	-	-
COc1ccc(/C=C/CN2CCCC(CO)(Cc3cccc(Cl)c3)C2)cc1 (configuration not stated)	-	-	-	-	-	28.4
COc1cccc(NC(=O)CSc2nnc(-c3ccoc3C)n2CC2CCCO2)c1 (configuration not stated)	-	-	-	-	-	-
CC(C)c1ccccc1OCCCCCN1CCOCC1	-	-	-	-	62.3	-
Cc1cccc(N2CC(O)(c3cccs3)[N+]3=C2CCCC3)c1C (configuration not stated)	-	-	-	-	37.0	-
CN1CCN(C(=O)c2ccccc2NC(=O)c2cccs2)CC1	-	-	-	-	+	-
NC(=O)c1cc2ccc(O)cc2oc1=Nc1ccccc1	-	24.3	-	-	-	-
O=C(c1ccco1)N1CCN(c2ccc(Cl)cc2)CC1	-	-	-	-	-	-
COc1ccc(CC(=O)N(Cc2ccccc2)c2ccccc2)cc1S(=O)(=O)N1CCOCC1	-	-	-	-	26	-
SMILES	M1 PAM parental	CHO-K1 Ca antag	CHRM1 PAM	M1 ag	CHRM1 antagonist	M1 ag parental
CC(C)Oc1cccc(NC(=O)C2(C)CCCN2C(=O)C(C)C)c1 (configuration not stated)	-	-	-	-	-	-
O=C(CSc1nnc(-c2cccnc2)n1-c1ccccc1)NCc1ccc2c(c1)OCO2	-	24	-	-	-	-
O=C(OCC(=O)N1CCN(c2ccccc2)CC1)c1nc(Cl)ccc1Cl	-	-	-	-	-	-
Cc1cccc(-c2cnc(C(O)c3ccc(Cl)cc3C)[nH]2)c1 (configuration not stated)	-	-	-	-	-	-
CCCCN(CC)CCCNC(=O)CN1C(=O)CSc2ccc(S(=O)(=O)N3CCOCC3)cc21	-	-	-	-	-	-
OC1(C#CCN2CCCC2)CCCCC1	-	-	-	-	-	-
